Potency data for 19 compounds are collected here from PubChem BioAssay (NCATS).

Records with an inconclusive call do not appear. Activity calls are given as the source filed them. Calls come from the whole dose curve; as a rule, active = well fitted cell-killing curve with a large enough effect; inconclusive = small, poorly fitted or top-dose-only effect, or effect the other way; inactive = no such curve, though single readings can be large or run the other way.

Experiment [1] is described as follows: Quantitative High-Throughput drug screen in 47 multiple myeloma cell lines against the NCATS MIPE library collection: Delta47_JCRB cell viability assay (AID 1918925; note: nearly all actives have a fitted effect of over 45% in size). Put shortly:
(§1)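 Myeloma cells (500 per well) were exposed to MIPE 4.0 compounds by pin transfer and incubated 48 hours at 37C, 5% CO2. Viability was read as ATP by CellTiter-Glo luminescence, normalised to DMSO (100%) and media-only (0%) wells.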

Experiment [2] can be described thus: Quantitative High-Throughput drug screen in 47 multiple myeloma cell lines against the NCATS MIPE library collection: AMO1_DSMZ cell viability assay (AID 1918927; note: nearly all actives have a fitted effect of over 30% in size). Put shortly:
as §1

Experiment [3] is described as follows: Quantitative High-Throughput drug screen in 47 multiple myeloma cell lines against the NCATS MIPE library collection: ARP1_JJKsccF8 cell viability assay (AID 1918928; note: nearly all actives have a fitted effect of over 40% in size). Put shortly: (§2)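 ATP readout (CellTiter-Glo), 48 h drug incubation, 37 °C/5% CO2, 500 cells per well; normalisation to DMSO (100%) and media-only (0%) controls.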
A short description of experiment [4]: Quantitative High-Throughput drug screen in 47 multiple myeloma cell lines against the NCATS MIPE library collection: Karpas620_DSMZ cell viability assay (AID 1918959). Note: nearly all actives have a fitted effect of over 30% in size. Put shortly:
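Inhibition of cell viability is measured here. Each line was plated at 500 cells per well, treated with MIPE 4.0 drugs, kept 48 hours at 37C, then assayed for ATP content by CellTiter-Glo luminescence.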

Experiment [5] is described as follows: Quantitative High-Throughput drug screen in 47 multiple myeloma cell lines against the NCATS MIPE library collection: KMM1_JCRB cell viability assay (AID 1918960). Note: nearly all actives have a fitted effect of over 30% in size. Put shortly:
as §2

Experiment [6] in a line: Quantitative High-Throughput drug screen in 47 multiple myeloma cell lines against the NCATS MIPE library collection: Karpas417_ECACC cell viability assay (AID 1918961). The settings on record: Karpas417 myeloma viability, CellTiter-Glo ATP luminescence, 48 h; viability (% of DMSO): at 45.8 µM (top of the series). Put shortly: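 qHTS of the MIPE 4.0 collection: 500 myeloma cells/well, 48 h drug exposure at 37C in 5% CO2, then CellTiter-Glo for 5 min at room temperature before luminescence reading.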

Experiment [7] is described as follows: Quantitative High-Throughput drug screen in 47 multiple myeloma cell lines against the NCATS MIPE library collection: ARD_JJKsccE7 cell viability assay (AID 1918929). Put shortly:
as §1

Experiment [8] in a line: Quantitative High-Throughput drug screen in 47 multiple myeloma cell lines against the NCATS MIPE library collection: EJM_DSMZ cell viability assay (AID 1918926; note: nearly all actives have a fitted effect of over 30% in size). Put shortly: as §1
Potency is the fitted concentration of half-maximal effect.

Turning to `COc1c(C)cnc(Cn2cnc3c(Cl)nc(N)nc32)c1C`, the Potency was 0.264 µM (active) in experiment [1]; 0.0833 µM (active) in experiment [2]; 0.118 µM (active) in experiment [3]; 0.209 µM (active) in experiment [4]; 0.059 µM (active) in experiment [5]; 0.0235 µM (active) in experiment [6].

In the case of `C=C[C@@H]1CN2CCC1C[C@@H]2C(O)c1ccnc2ccc(OC)cc12` (stereo partly drawn), the Potency result in experiment [1], in experiment [2], in experiment [4] and in experiment [5] was “inactive” in each case. In experiment [3], the Potency was 1.87 µM (active).

For `CO[C@@H]1C(N(C)C(=O)c2ccccc2)C[C@H]2O[C@]1(C)n1c3ccccc3c3c4c(c5c6ccccc6n2c5c31)C(=O)NC4=O` (stereo partly drawn), the Potency in experiment [1] is 1.87 µM (active). In experiment [4], the Potency result is “inactive”.

Take `C=CCc1cccc(C=NNC(=O)CN2CCN(Cc3ccccc3)CC2)c1O`: the Potency was 18.7 µM (active) in experiment [1]; 5.26 µM (active) in experiment [2]; 9.35 µM (active) in experiment [3]; 9.35 µM (active) in experiment [7]; 9.35 µM (active) in experiment [4]; 5.26 µM (active) in experiment [5].

For `CO[C@H]1/C=C\O[C@@]2(C)Oc3c(C)c(O)c4c(O)c(c5c(nc6cc(C)ccn65)c4c3C2=O)NC(=O)C(C)=CC=C[C@H](C)[C@H](O)[C@@H](C)[C@@H](O)[C@@H](C)[C@H](OC(C)=O)[C@H]1C`, the Potency in experiment [1] is 11.8 µM (active); in experiment [2] it was 16.6 µM (active); in experiment [7] it was 18.7 µM (active); in experiment [4], 18.7 µM (active); in experiment [5], 18.7 µM (active); in experiment [6], 0.833 µM (active).

Regarding `CCc1cc(-c2n[nH]c(C)c2-c2ccc3c(c2)OCCO3)c(O)cc1O`, the Potency was 7.43 µM (active) in experiment [1]; 3.72 µM (active) in experiment [2]; 2.96 µM (active) in experiment [3]; 1.18 µM (active) in experiment [7]; 14.8 µM (active) in experiment [4]; 3.72 µM (active) in experiment [5].

For the compound `Cc1cc(CS(=O)(=O)c2ccccc2)cc(OCc2ccc(CN3CCC[C@H]3CO)cc2)c1`, the Potency in experiment [1] is 14.8 µM (active); in experiment [2], 14.8 µM (active); in experiment [4] it was 14.8 µM (active); in experiment [6] it was 3.72 µM (active). The Potency entry in experiment [8] is “inactive”.

In the case of `COc1ccc2c(c1)c(C1=C(c3c[nH]c4ccccc34)C(=O)NC1=O)cn2CCCN(C)C`, the Potency is 7.43 µM (active) in experiment [1], 14.8 µM (active) in experiment [2], 23.5 µM (active) in experiment [7] and 23.5 µM (active) in experiment [5].

Take `COc1cc(Cl)cn2c(-c3cccc(NC4CNC4)n3)cnc12`: the Potency in experiment [1] was 20.9 µM (active); in experiment [2], 5.26 µM (active); in experiment [5] it was 16.6 µM (active). In addition, the Potency entry in experiment [3] was “inactive”.

Turning to `CC(C)C[C@@H](C(=O)N[C@H](C(=O)OC1CCCC1)c1ccccc1)[C@H](O)C(=O)NO`, the Potency in experiment [1] was 20.9 µM (active); in experiment [3], 14.8 µM (active); in experiment [7], 4.69 µM (active); in experiment [5], 4.18 µM (active); in experiment [6] it was 1.32 µM (active). The Potency result in experiment [2] was “inactive”.

In the case of `CCC(=O)OCC(=O)[C@@]1(OC(=O)CC)[C@@H](C)C[C@@H]2[C@H]3CCC4=CC(=O)C=C[C@]4(C)[C@@]3(F)[C@@H](O)C[C@@]21C`, in experiment [1], the Potency result is “inactive”. The Potency in experiment [2] was 9.35 µM (active); in experiment [7] it was 2.09 µM (active); in experiment [4], 2.35 µM (active); in experiment [6], 0.0935 µM (active).

Take `OC[C@H]1O[C@@H](Oc2ccc(O)cc2)[C@H](O)[C@@H](O)[C@H]1O`: the Potency result in experiment [1], in experiment [8], in experiment [4] and in experiment [5] was “inactive” in each case.

With `CN(C(Cc1ccc(OS(=O)(=O)c2cccc3cnccc23)cc1)C(=O)N1CCN(c2ccccc2)CC1)S(=O)(=O)c1cccc2cnccc12` (stereo not drawn), the Potency is 5.26 µM (active) in experiment [1]; 8.33 µM (active) in experiment [2]; 5.9 µM (active) in experiment [7]; 5.9 µM (active) in experiment [4]; 4.18 µM (active) in experiment [6].

For `CC(=O)NCCC(=O)N[C@@H](CCC(N)=O)C(=O)N[C@@H](CO)C(=O)N[C@@H](CCC(N)=O)C(=O)N[C@@H](CCC(N)=O)C(=O)N[C@H](C(=O)N[C@@H](Cc1ccccc1)C(=O)N[C@]1(C)CCCCCCC=CCCC[C@@](C)(C(=O)N[C@@H](CCC(N)=O)C(=O)N[C@@H](CC(N)=O)C(N)=O)NC(=O)[C@H](CC(C)C)NC(=O)[C@H](CC(C)C)NC(=O)[C@@H](CCCNC(=N)N)NC(=O)[C@H](Cc2c[nH]c3ccccc23)NC(=O)[C@H](CC(C)C)NC(=O)[C@H](CC(N)=O)NC1=O)[C@H](C)O`, the values for the Potency in experiment [1], in experiment [8] and in experiment [3] were 20.9 µM (active), 18.7 µM (active) and 20.9 µM (active), respectively. Further, the Potency result in experiment [4] and in experiment [5] was “inactive” throughout.

Regarding `CC1(C)[C@H]2CC[C@]3(C)[C@@H](C(=O)C=C4[C@@H]5C[C@@](C)(C(=O)O)CC[C@]5(C)CC[C@]43C)[C@@]2(C)CC[C@@H]1O`, the Potency result in experiment [1], in experiment [8], in experiment [3], in experiment [7], in experiment [4] and in experiment [5] was “inactive” each time. Moreover, the Potency result in experiment [6] is “inactive”.

On to `C#C[C@]1(O)CC[C@H]2[C@H]3CCc4cc(OC)ccc4[C@H]3CC[C@@]21C`, for which the Potency in experiment [8] is 13.2 µM (active); in experiment [2], 26.4 µM (active); in experiment [7], 23.5 µM (active). Besides, the Potency entry in experiment [3] is “inactive”.

Consider `C[C@@H]1[C@H](O)[C@@H](C)C=CC=CC=CC=CC=CC=CC=C[C@H](O[C@@H]2O[C@H](C)[C@H](O)[C@H](N)[C@@H]2O)C[C@@H]2O[C@](O)(C[C@@H](O)C[C@@H](O)[C@H](O)CC[C@@H](O)C[C@@H](O)CC(=O)O[C@H]1C)C[C@H](O)[C@@H]2C(=O)O`, for which the Potency entry in experiment [1], in experiment [8] and in experiment [4] was “inactive” each time. Besides, the Potency in experiment [3] is 7.43 µM (active).

As to `CN[C@@H]1CN(c2ccc3c(=O)c(C(=O)O)cn(-c4nccs4)c3n2)C[C@@H]1OC`, the Potency in experiment [1] was 5.75 µM (active); in experiment [2], 0.812 µM (active); in experiment [3], 1.82 µM (active). Moreover, the Potency result in experiment [7] and in experiment [4] was “inactive” each time.

`C=CC[N+]1([C@H]2C[C@H]3[C@@H]4CC[C@H]5C[C@H](O)[C@@H](N6CCOCC6)C[C@]5(C)[C@@H]4CC[C@]3(C)[C@H]2OC(C)=O)CCCC1`: the Potency result in experiment [1], in experiment [4], in experiment [5] and in experiment [6] was “inactive” in each case.
